rTrxR1 inhibitor – blocks rat thioredoxin reductase 1; Potency, µM (doses to about 114 µM), usual class: inhibitors; AID 588453; 390,000 compounds, 1% hits; O89049; recombinant rTrxR1, NADPH fluorescence consumption, selenite substrate; further: nearly all actives have a fitted effect of over 65% in size
Target sequence (O89049 whole entry, looked up): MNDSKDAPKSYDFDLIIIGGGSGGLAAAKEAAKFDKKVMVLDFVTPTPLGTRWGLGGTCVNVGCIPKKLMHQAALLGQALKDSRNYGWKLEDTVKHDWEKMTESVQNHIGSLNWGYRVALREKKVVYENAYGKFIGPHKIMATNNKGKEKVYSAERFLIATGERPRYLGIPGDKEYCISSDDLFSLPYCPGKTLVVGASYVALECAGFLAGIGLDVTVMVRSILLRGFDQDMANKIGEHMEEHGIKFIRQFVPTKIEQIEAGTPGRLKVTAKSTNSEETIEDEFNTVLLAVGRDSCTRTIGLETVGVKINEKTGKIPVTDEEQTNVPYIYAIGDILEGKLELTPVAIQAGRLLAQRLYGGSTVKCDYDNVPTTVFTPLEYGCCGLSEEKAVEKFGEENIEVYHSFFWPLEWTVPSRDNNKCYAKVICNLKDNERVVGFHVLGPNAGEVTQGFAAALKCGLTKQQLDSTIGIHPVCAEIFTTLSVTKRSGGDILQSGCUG
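Rat TrxR1 (90 nM in the dispensed reagent) was pre-reduced with 400 uM NADPH for 5 min at room temperature, then incubated with compound for 15 min. After 400 uM selenite was added, NADPH fluorescence (Ex 340/Em 450 nm) was followed for 8 min.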
TrxR1 substrate – substrates of rat thioredoxin reductase 1; O89049; purified TrxR1 substrate turnover, NADPH consumption readout; Potency, µM (titrated, usually from 114 µM); 390,000 compounds, 0.01% hits; AID 588456; further: nearly all actives have a fitted effect of over 50% in size
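Rat TrxR1, dispensed at 90 nM, was prereduced with 400 uM NADPH (final) for 5 min at ~22 deg C, then incubated with compound 15 min before 400 uM selenite. A first-read NADPH fluorescence drop versus no-compound background flagged substrates.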
Sfp inh – Sfp phosphopantetheinyl transferase inhibition; Q9F4F7; Biochemical Sfp PPTase activity, qHTS; Potency, µM, most hits filed as inhibitors; 310,000 compounds, 3.5% hits; AID 1490;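 further: the enzyme is Sfp with the accession as filed and its product quenches rhodamine fluorescence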
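Fluorescence-quenching assay with 15 nM Sfp, 5 uM rhodamine-CoA and 12.5 uM BHQ-2-labelled ybbR peptide in pH 7.6 Hepes/MgCl2 buffer. Enzyme was pre-incubated with compound for 15 min at room temperature. Rate was taken from the 30-min fluorescence change (525/598 nm).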
PLK1 PBD inh – blocks phosphopeptide binding to human PLK1 polo-box domain. 360,000 compounds, 2.8% hits. AID 720504. P53350. Plk1 PBD binding of FITC phosphopeptide, fluorescence polarization. Potency, µM, hits mostly inhibitors; further: series mostly up to about 57 µM; nearly all actives have a fitted effect of over 65% in size
IDH1 R132H inh – human IDH1 R132H inhibition; O75874; IDH1-R132H enzyme, NADPH consumption, diaphorase/resazurin fluorescence; Potency, µM (series often up to 76.6 µM), most hits filed as inhibitors; 390,000 compounds, 0.093% hits; AID 602179; further: nearly all actives have a fitted effect of over 65% in size
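IDH1-R132H (0.5 ug/mL dispensed) in pH 7.5 Tris buffer was preincubated 30 min with compound, then given a substrate mix of 0.016 mM NADPH and 2 mM alpha-KG for 80 min at room temperature; remaining NADPH was read by diaphorase/resazurin fluorescence.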
VDR inh – vitamin D3 receptor (human) inhibition. Potency, µM, usual class: inhibitors. P11473. 400,000 compounds, 0.93% hits. VDR-SRC2-3 peptide fluorescence polarization, 2 h
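Two reagent solutions held at 4 deg C in the dark were dispensed, compounds pinned at 23 nl, and the mixture incubated 2 h at room temperature. Read-out: fluorescence polarization of VDR–SRC2-3 peptide binding.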
Large screens that a line does not name were inactive; ! = not confirmed by another sample. In the library only some 5.2% were active in any assay of this set; here they are far more common. The call rests on the fitted dose curve; in most records, active means well fitted curve in the direction sought with a large enough effect; inconclusive means small, poorly fitted or top-dose-only effect, or another doubt; inactive means no such curve, though single readings can be large; an effect the other way counts as inactive or inconclusive.

O=c1oc2ccccc2nc1/C=C(\O)c1ccc(Br)cc1	Sfp inh 56.2µM, PLK1 PBD inh inconclusive
O=C(c1ccco1)N1CCN(c2ccnc3cc(Cl)ccc23)CC1	none
COc1cc(C)c(NC(C)C(=O)c2c(C)[nH]c3ccccc23)cc1OC (configuration not stated)	none (no result: Sfp inh, PLK1 PBD inh, IDH1 R132H inh, VDR inh)
Cc1cccc(Nc2nc(-c3ccc4c(c3)OCCO4)cs2)c1	none
C=CCOn1c(=O)c(-c2ccc(Cl)cc2)[n+]([O-])c2ccccc21	PLK1 PBD inh inconclusive
CC(C(=O)NC1C=CS(=O)(=O)C1)N1C(=O)/C(=C\c2ccccc2)SC1=S (configuration not stated)	Sfp inh 13µM, PLK1 PBD inh inconclusive
COc1ccc(/C=C2\C(=O)ON=C2c2cccc([N+](=O)[O-])c2)cc1	Sfp inh 56µM (no result: rTrxR1 inhibitor, TrxR1 substrate, PLK1 PBD inh, IDH1 R132H inh, VDR inh)
Cc1cc(C)n(S(=O)(=O)c2ccc(C)c(C)c2)n1	none
COc1ccccc1CNC(=O)c1cn(C)c2ccc(S(=O)(=O)N(C)C3CCCCC3)cc2c1=O	none (no result: Sfp inh, PLK1 PBD inh)
CCOC(=O)c1ccc(Cl)c(S(=O)(=O)N2CCCC2)c1	PLK1 PBD inh 21.2µM
CCc1cc2c(=O)n(Cc3ccco3)c(SCc3c(C)noc3C)nc2s1	rTrxR1 inhibitor inconclusive, VDR inh 79µM
COC(=O)CN(Cc1ccco1)S(=O)(=O)c1ccccc1	Sfp inh 56.2µM
Cc1ccc(NC(=O)c2ccc(F)cc2)nc1	none
CC(=O)c1cccc(NC(=O)c2sc(-n3nc(C)c(Cc4ccccc4)c3C)nc2C)c1	none (no result: Sfp inh, PLK1 PBD inh)
CCn1c(=O)cc(SCC(=O)Nc2cc(Cl)ccc2OC)c2ccccc21	none (no result: Sfp inh, PLK1 PBD inh)
Cc1ccc(CN(C)C(=O)c2cc(Br)c(Br)s2)o1	rTrxR1 inhibitor 50.1µM, Sfp inh 79.4µM
Nc1ccc(S(=O)(=O)N2CCOCCOCCOCCOCCOCC2)cc1	PLK1 PBD inh inconclusive
COc1cccc(Nc2nc(C(N)Cc3ccc(Cl)cc3)cs2)n1 (configuration not stated)	none (no result: rTrxR1 inhibitor, TrxR1 substrate, Sfp inh, IDH1 R132H inh, VDR inh)
CCc1ccc2oc(-c3ccc(C)c(NC(=O)COc4ccccc4Cl)c3)nc2c1	none (no result: Sfp inh, PLK1 PBD inh, IDH1 R132H inh, VDR inh)
CCCc1ccc(/C=C2\C(=O)c3ccccc3C(O)=C2C(=O)OCC)cc1	Sfp inh 2.8µM (no result: rTrxR1 inhibitor, TrxR1 substrate, PLK1 PBD inh, IDH1 R132H inh, VDR inh)
CCOc1cc(CNCc2ccccc2)ccc1OCc1ccc(Cl)cc1	none
CCOC(=O)c1cc(S(=O)(=O)Nc2c(C)cc(C)cc2C)[nH]n1	none (no result: Sfp inh, PLK1 PBD inh)
CN(C(=O)CSc1nc2cc(Cl)ccc2c(=O)n1Cc1ccco1)C1CCS(=O)(=O)C1 (configuration not stated)	none
COc1ccc(-c2nn(CCC#N)cc2C=C(C#N)C#N)cc1	rTrxR1 inhibitor inconclusive, VDR inh inconclusive
Cc1nn(-c2ccccc2)c(C)c1C(=O)OCC(=O)NCc1ccco1	rTrxR1 inhibitor 56µM, Sfp inh inconclusive
O=C(/C=C/c1ccco1)Nc1ccc2c(c1)OCO2	rTrxR1 inhibitor 71µM, Sfp inh 40µM
COc1ccc(-c2cc(=O)oc3c(C)c(OCC(=O)N[C@@H](Cc4ccc(O)cc4)C(=O)O)ccc23)cc1	none
CC(C)(C)c1ccc(COn2c(=O)c(-c3ccco3)[n+]([O-])c3ccccc32)cc1	Sfp inh 56µM
S=c1[nH]c2ccccc2s1	VDR inh 35µM (no result: rTrxR1 inhibitor, TrxR1 substrate, PLK1 PBD inh, IDH1 R132H inh)
Cc1ccc(C)c(N=Cc2cc3c(cc2[N+](=O)[O-])OCO3)c1	Sfp inh inconclusive, VDR inh 79µM
COC(=O)c1sc2ccccc2c1NC(=O)c1cccs1	Sfp inh inconclusive
Cc1ccc(S(=O)(=O)/N=C(\N)Nc2nc(C)c3ccccc3n2)cc1	Sfp inh 89µM
CCOC(=O)CNC(=O)O[C@@H]1Cc2cc(OC)ccc2O[C@H]1c1cccc(OC)c1	none (no result: rTrxR1 inhibitor, TrxR1 substrate, PLK1 PBD inh, IDH1 R132H inh)
O=C(N/N=C1/CC2C=CCC12)c1ccco1 (configuration not stated)	PLK1 PBD inh 29.9µM, VDR inh inconclusive
CC(C)CC(C(=O)O)N1C(=O)C2C3CC(C2C1=O)C1C(c2ccccc2)c2sc(=O)[nH]c2SC31 (configuration not stated)	Sfp inh inconclusive, PLK1 PBD inh 17µM, VDR inh inconclusive
NS(=O)(=O)c1ccc(NC(=S)NCc2ccc(Cl)cc2)cc1	Sfp inh 22.4µM, PLK1 PBD inh 10.6µM, VDR inh inconclusive
Cc1cc(C(=O)Nc2sc(C)c(-c3ccc(F)cc3)c2C(N)=O)no1	none
CCOC(=O)/C(=N\Nc1ncnc2ccccc12)c1ccc(OC)cc1	none
Cn1c(/C(C#N)=C(\O)c2ccc([N+](=O)[O-])cc2)nc2ccccc21	PLK1 PBD inh 24µM, VDR inh inconclusive
C=CCn1c(COc2cccc(C)c2)nnc1SCC(=O)NC(=O)NCc1ccco1	Sfp inh 25.1µM
O=C(OCC(=O)N1CCCC1)c1ccc(Cl)c([N+](=O)[O-])c1	none
COc1ccc2cc(C(c3nnnn3Cc3ccc(F)cc3)N3CCCCCC3)c(=O)[nH]c2c1 (configuration not stated)	rTrxR1 inhibitor inconclusive, Sfp inh 18µM
Nc1cc(=O)[nH]c(SCc2cccc3ccccc23)n1	none
N[C@@H](Cc1cnc[nH]1)C(=O)Nc1ccc2ccccc2c1	none (no result: Sfp inh)
Cc1ccc(NC(=O)c2sc(-n3nc(C)c(Cc4ccc5c(c4)OCO5)c3C)nc2C)cc1Cl	none (no result: Sfp inh, PLK1 PBD inh)
O=C(c1ccco1)[C@@H]1[C@@H]2C(=O)N(c3ccccc3)C(=O)[C@@H]2C2c3ccccc3C=CN21 (some centres not stated)	rTrxR1 inhibitor inconclusive, Sfp inh inconclusive, PLK1 PBD inh inconclusive
COc1ccccc1C(=O)CSc1nccn1C	Sfp inh 56µM
Cc1ccc2c(c1)ncc[n+]2CC(=O)c1ccc(F)cc1	none (no result: Sfp inh, PLK1 PBD inh, IDH1 R132H inh, VDR inh)
C[C@@](N)(C(=O)O)c1ccc(C(=O)O)cc1	Sfp inh 50.1µM! (no result: rTrxR1 inhibitor, TrxR1 substrate, PLK1 PBD inh, IDH1 R132H inh)
